Source: PubChem BioAssay (National Center for Advancing Translational Sciences (NCATS))
Most compounds without a hit are left out; they make up all but 12% or so of the library.
JMJD2A Tudor: qHTS Assay for Inhibitors of JMJD2A-Tudor Domain; Lysine-specific demethylase 4A (Homo sapiens), O75164; AlphaScreen JMJD2A-Tudor / H3K4me3 peptide binding; Potency, µM (highest dose often 114 µM), inactives show top-dose activity change, negative = inhibition, most hits filed as inhibitors; hit rate 4.4% among 390,000; AID 504339, 2011; also: % is scaled to controls: 0 for no effect and ±100 for the full control effect; nearly all actives have a fitted effect of over 50% in size
HP1b binding inh: HTS for Inhibitors of HP1-beta Chromodomain Interactions with Methylated Histone Tails. hit rate 0.56% among 390,000. AlphaScreen HP1-beta / biotin-H3K9me3 peptide binding. Potency, µM (highest dose often 114 µM), inactives show top-dose activity change, negative = inhibition, hits mostly inhibitors; also: nearly all actives have a fitted effect of over 70% in size
Target sequence (P83916 whole entry, looked up): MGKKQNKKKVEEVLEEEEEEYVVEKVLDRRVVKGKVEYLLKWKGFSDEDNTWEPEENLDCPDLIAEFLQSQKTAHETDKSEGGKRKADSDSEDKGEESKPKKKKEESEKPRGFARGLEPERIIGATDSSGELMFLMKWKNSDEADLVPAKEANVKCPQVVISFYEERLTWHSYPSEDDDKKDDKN
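Compound inhibition of the preformed complex between 50 nM HP1-beta and 50 nM biotinylated H3K9me3 peptide was read by AlphaScreen. Buffer was PBS pH 7.4 with 0.01% Tween-20. Incubations ran 30 min at room temperature, with 10 ug/mL donor/acceptor beads.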
PLK1 PBD block: qHTS for Inhibitors of PLK1-PDB (polo-like kinase 1 - polo-box domain): Primary Screen; Serine/threonine-protein kinase PLK1 (Homo sapiens), P53350; Plk1 PBD binding of FITC phosphopeptide, fluorescence polarization; Potency, µM, for the others: max response, negative = inhibition, usual class: inhibitors; hit rate 2.8% among 360,000; also: series mostly up to about 57 µM; % is scaled to controls: 0 for no effect and ±100 for the full control effect; nearly all actives have a fitted effect of over 65% in size
G9a inh: qHTS Assay for Inhibitors of Histone Lysine Methyltransferase G9a. Histone-lysine N-methyltransferase EHMT2 (Homo sapiens), Q96KQ7. G9a H3K9 monomethylation, AlphaScreen, 2 h. Potency, µM (highest dose often 102 µM), for inactives: at the highest dose activity, negative = inhibition, usual class: inhibitors. hit rate 8.8% among 350,000. AID 504332, 2011; also: % is scaled to controls: 0 for no effect and ±100 for the full control effect; nearly all actives have a fitted effect of over 75% in size
Target sequence (Q96KQ7 913-1193 limits assumed): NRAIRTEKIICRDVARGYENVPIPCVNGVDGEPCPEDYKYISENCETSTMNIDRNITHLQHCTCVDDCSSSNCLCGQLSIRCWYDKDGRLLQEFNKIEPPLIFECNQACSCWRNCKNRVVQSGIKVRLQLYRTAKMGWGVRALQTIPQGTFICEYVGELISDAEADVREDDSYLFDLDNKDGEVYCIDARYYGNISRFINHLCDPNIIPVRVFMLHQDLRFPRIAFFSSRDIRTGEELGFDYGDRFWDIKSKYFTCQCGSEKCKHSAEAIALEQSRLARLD
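Compounds were preincubated with 20 nM G9a for 15 min, after which biotinylated H3K9 peptide (500 nM) and SAM (20 uM) started a 2 h room-temperature reaction. Monomethylated product was quantified by antibody-based AlphaScreen chemiluminescence.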
Sfp inh: qHTS Assay for Inhibitors of Bacillus subtilis Sfp phosphopantetheinyl transferase (PPTase). 4'-phosphopantetheinyl transferase ffp (Bacillus subtilis), Q9F4F7. Biochemical Sfp PPTase activity, qHTS. Potency, µM, inactives show largest response in the series, negative = inhibition, most hits filed as inhibitors. hit rate 3.5% among 310,000. AID 1490, 2009;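 also: the enzyme is Sfp with the accession as filed and its product quenches rhodamine fluorescence; 0% = enzyme reaction without inhibitor and -100% = no enzyme wells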
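With Hepes-Na pH 7.6 buffer containing 10 mM MgCl2, Sfp (15 nM) modified BHQ-2-YbbR (12.5 uM) using rhodamine-CoA (5 uM). Two reads 30 minutes apart at 525/598 nm yielded each well's rate.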
BAZ2B inh: qHTS Assay for Inhibitors of BAZ2B; Bromodomain adjacent to zinc finger domain protein 2B (Homo sapiens), Q9UIF8; AlphaScreen BAZ2B-H3K14Ac peptide displacement; Potency, µM (doses to about 114 µM), for the others: top-dose activity change, negative = inhibition, most hits filed as inhibitors; hit rate 4.4% among 360,000; also: % is scaled to controls: 0 for no effect and ±100 for the full control effect; nearly all actives have a fitted effect of over 60% in size
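BAZ2B (50 nM) with biotin-H3(5-23)K14Ac peptide (50 nM) in PBS pH 7.4, 0.01% Tween-20, preformed 30 min, then compound 30 min at room temperature; top concentration 110uM. AlphaScreen streptavidin donor/nickel chelate acceptor beads (10 ug/mL final), 20 min dark, signal read.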
Numbers without * were called inactive; [ ] = another dose, or the depositor's remark. Calls follow the shape of the dose curve; as a rule, active = well fitted curve in the direction sought with a large enough effect; inconclusive = small, poorly fitted or top-dose-only effect, or another doubt; inactive = no such curve, though single readings can be large; an effect the other way counts as inactive or inconclusive. Potency is read from the fitted curve at half-maximal effect.

`COc1ccc(-c2csc(NC(=S)NC(=O)c3ccco3)n2)cc1` gave JMJD2A Tudor -17.2%, HP1b binding inh 21.9%, PLK1 PBD block -3.7%, G9a inh inconclusive, Sfp inh inconclusive and BAZ2B inh -6.4%.
COc1ccc(-n2nnnc2SCC(=O)N2CCCC2)cc1OC was read as JMJD2A Tudor -9.4%, HP1b binding inh 8.5%, PLK1 PBD block -3.5%, G9a inh -31.5%, Sfp inh 12.2% and BAZ2B inh 2.2%.
O=c1cc(-c2ccccc2)[nH]n1-c1ccccc1 was read as JMJD2A Tudor inconclusive, HP1b binding inh -5.6% and PLK1 PBD block 5.7%.
`Clc1ccc(-c2nnc(C3CC3)o2)cc1` gave JMJD2A Tudor -12.5%, HP1b binding inh 6.3%, PLK1 PBD block -3.9%, G9a inh 15.1%[59 µM], Sfp inh 14.0% and BAZ2B inh 3.1%.
Screening COc1ccccc1-n1cnc2cc(NCc3ccco3)ccc21 returned JMJD2A Tudor inconclusive, HP1b binding inh -23.0%, PLK1 PBD block -2.1%, G9a inh 35.5µM*, Sfp inh 0.4% and BAZ2B inh -59.8%.
COc1ccc(-c2n[nH]c(=S)o2)c(OC)c1 was read as JMJD2A Tudor 79.4µM*, HP1b binding inh 51.8%, PLK1 PBD block -0.3%, G9a inh inconclusive, Sfp inh inconclusive and BAZ2B inh -37.2%.
Cc1cc(C)nc(NC(=O)c2ccc([N+](=O)[O-])c(C)c2)n1 was read as JMJD2A Tudor -5.4%, HP1b binding inh 5.0%, PLK1 PBD block -9.0%, G9a inh inconclusive, Sfp inh 18.0% and BAZ2B inh -17.8%.
`O=C(Nc1nc(-c2cccnc2)cs1)c1ccccc1[N+](=O)[O-]` gave JMJD2A Tudor -14.9%, HP1b binding inh 15.4%, PLK1 PBD block -2.6%, G9a inh -4.1%, Sfp inh 7.0% and BAZ2B inh -0.9%.
Cc1cc(S(=O)(=O)Nc2ccc(C(=O)N3CCN(c4ccccc4O)CC3)cc2)ccc1F was read as JMJD2A Tudor -31.4%, HP1b binding inh 5.7%, PLK1 PBD block -3.6%, G9a inh 6.8%, Sfp inh 13.2% and BAZ2B inh 4.1%.
`CCOc1ccccc1-c1nnc(SCC(=O)NC2CC3CCC2C3)n1CC` (stereo not given) gave JMJD2A Tudor -12.0%, HP1b binding inh 36.7%, PLK1 PBD block -10.0%, G9a inh 44.7µM*, Sfp inh 10.1% and BAZ2B inh 10.3%.
`CCN(CC)c1ccc(NC(=O)c2ccccc2Br)cc1S(=O)(=O)Nc1ccccc1OC` gave JMJD2A Tudor 17.8µM*, HP1b binding inh 6.31µM*, PLK1 PBD block 1.5µM*, G9a inh 1.26µM*, Sfp inh 3.16µM* and BAZ2B inh inconclusive.
For CCOC(=O)Nc1nc(-c2ccc(Cl)cc2Cl)cs1 the results were JMJD2A Tudor 12.7%, HP1b binding inh 65.4%, PLK1 PBD block 15.7%, G9a inh 32.2%[59 µM], Sfp inh -8.3% and BAZ2B inh 9.1%.
`COc1ccccc1CNC(=O)c1ccc(-c2nc(CN3CCc4ccccc43)c(C)o2)cc1` gave JMJD2A Tudor inconclusive, HP1b binding inh -3.1%[57 µM], G9a inh inconclusive and BAZ2B inh -36.5%.
C=CCOC(=O)C(C(C)=O)C(NC(=O)OC)c1cccc(C(F)(F)F)c1 (stereo not given) was read as Sfp inh 11.3%.
For O=C(O)COc1ccc(Br)cc1/C=N/O the results were JMJD2A Tudor -31.6%, HP1b binding inh 24.1%, PLK1 PBD block -4.7%, G9a inh 56.2µM*, Sfp inh 4.1% and BAZ2B inh inconclusive.
Screening COc1ccc(CCNC(=O)c2ccc(CNS(=O)(=O)c3ccc(C(C)(C)C)cc3)cc2)cc1OC returned JMJD2A Tudor -15.5%, HP1b binding inh 19.8%, PLK1 PBD block -4.2%, G9a inh -5.8%[59 µM], Sfp inh 10.8% and BAZ2B inh -6.5%.
For c1ccc(Cc2nn3c(Cn4nnc5ccccc54)nnc3s2)cc1 the results were JMJD2A Tudor -28.9%, HP1b binding inh -40.7%, PLK1 PBD block 8.44µM*, G9a inh 8.91µM*, Sfp inh 35.5µM* and BAZ2B inh -0.7%.
Cc1cc(C)c(NC(=O)c2sc3nc4c(cc3c2N)C(=O)CC(C)(C)C4)c(C)c1 was read as JMJD2A Tudor -33.8%, HP1b binding inh 16.4%, PLK1 PBD block 0.9%, G9a inh 44.7µM*, Sfp inh -13.6% and BAZ2B inh inconclusive.
For COc1cc([N+](=O)[O-])ccc1NC(=O)/C=C\C(=O)O the results were JMJD2A Tudor -13.6%, HP1b binding inh 17.9%, PLK1 PBD block -12.1%, G9a inh -45.1%, Sfp inh 22.7% and BAZ2B inh -32.7%.
Screening O=C(O)c1cccc(-n2cccc2/C=N/O)c1 returned JMJD2A Tudor 31.6µM*, HP1b binding inh inconclusive, PLK1 PBD block inconclusive, G9a inh inconclusive, Sfp inh 14.5% and BAZ2B inh 44.7µM*.
For CC(=O)c1ccc(NC(=O)CN2C(=O)/C(=C/C=C/c3ccccc3)SC2=S)cc1 the results were JMJD2A Tudor -18.9%, HP1b binding inh 3.1%, PLK1 PBD block 4.2%, G9a inh inconclusive, Sfp inh -9.7% and BAZ2B inh -9.9%.
`CCOC(=O)c1cc(C#N)c(=S)[nH]c1C` gave JMJD2A Tudor 39.8µM*, HP1b binding inh 23.2%, PLK1 PBD block -3.9%, G9a inh 10µM*, Sfp inh inconclusive and BAZ2B inh -25.5%.
For CCOC(=O)CSc1nc2ccccc2c(=O)n1CC1CCCC1 the results were JMJD2A Tudor inconclusive, HP1b binding inh 91.0%, PLK1 PBD block 2.99µM*, G9a inh 78.5%[59 µM], Sfp inh -19.3% and BAZ2B inh 70.5%.
COc1ccc(/C(C)=N/NC(=O)c2nnn(-c3nonc3N)c2CN(C)c2ccccc2)cc1 was read as JMJD2A Tudor 3.1%, HP1b binding inh 33.7%, PLK1 PBD block 1.6%, G9a inh 18.3%, Sfp inh 18.0% and BAZ2B inh -3.6%.
For Cn1c(-c2ccncc2)nc2ccccc21 the results were JMJD2A Tudor -13.6%, HP1b binding inh 18.5%, PLK1 PBD block -8.4%, G9a inh 0.8%[0.501 µM], Sfp inh 24.1% and BAZ2B inh 9.5%.
